From PubChem BioAssay AID939 (National Center for Advancing Translational Sciences (NCATS), 2007)
Records with an inconclusive call do not appear. A call without a number means that no potency is given here. Active and inactive are the calls of the source. The call rests on the fitted dose curve; in most records, active means well fitted activation curve with a large enough effect in the main read-out, with a control signal flat; inconclusive means small, poorly fitted or top-dose-only effect, or effect the other way, or a change in a side signal; inactive means no such curve, though single readings can be large or run the other way.

The molecules below were run against Thyrotropin receptor (Homo sapiens) (UniProt P16473) (assay: Confirmation Concentration-Response Assay for Agonists of the Thyroid Stimulating Hormone Receptor). Conditions: HEK293 TSHR-CNG cells, membrane potential dye, cAMP; series mostly up to 25.6 µM.
Thyrotropin receptor (Homo sapiens), sequence (P16473 whole entry, looked up): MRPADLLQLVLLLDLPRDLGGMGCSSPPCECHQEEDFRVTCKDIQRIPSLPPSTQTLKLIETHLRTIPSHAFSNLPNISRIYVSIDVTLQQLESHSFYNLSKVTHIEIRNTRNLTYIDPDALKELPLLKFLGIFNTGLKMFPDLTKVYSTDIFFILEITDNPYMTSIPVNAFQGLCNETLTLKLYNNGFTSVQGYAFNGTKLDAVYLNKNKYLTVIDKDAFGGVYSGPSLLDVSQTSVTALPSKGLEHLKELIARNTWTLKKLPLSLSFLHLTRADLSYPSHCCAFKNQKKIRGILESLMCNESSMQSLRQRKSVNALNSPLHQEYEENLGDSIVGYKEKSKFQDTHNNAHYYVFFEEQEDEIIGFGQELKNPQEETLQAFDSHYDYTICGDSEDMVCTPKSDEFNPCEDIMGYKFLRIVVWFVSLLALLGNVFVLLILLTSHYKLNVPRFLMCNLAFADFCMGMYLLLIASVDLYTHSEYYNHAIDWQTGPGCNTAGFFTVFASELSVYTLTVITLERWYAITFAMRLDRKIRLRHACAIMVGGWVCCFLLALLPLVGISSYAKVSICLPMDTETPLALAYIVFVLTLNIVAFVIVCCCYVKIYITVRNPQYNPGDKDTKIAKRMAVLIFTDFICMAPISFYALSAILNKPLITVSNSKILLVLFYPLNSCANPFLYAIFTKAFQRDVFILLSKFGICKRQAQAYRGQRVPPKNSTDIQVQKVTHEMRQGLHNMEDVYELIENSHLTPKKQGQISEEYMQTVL
Source text: NIH Chemical Genomics Center [NCGC] NIH Molecular Libraries Screening Centers Network [MLSCN] MLSCN Grant: 1 X01 MH080680-01 PI Name: Dr. Marvin Gershengorn, NIH NCGC Assay Overview: Thyroid Stimulating Hormone Receptor TSH is an alpha/beta heterodimeric glycoprotein hormone secreted from the anterior pituitary gland which belongs to the glycoprotein hormone family. The actions of TSH are mediated by a seven-transmembrane receptor, which upon TSH binding couples preferentially to the G-alpha (s) protein (Gs), resulting in activation of adenylate cyclase and increase in cyclic adenosine 3', 5' monophosphate (cAMP). The TSH receptor (THSR) is mainly expressed in thyroid follicular cells and regulates their growth and function. Recombinant TSH is used to activate TSHR in patients with thyroid cancer receiving thyroid hormone suppression therapy and to screen for residual tumor after surgery, but it is expensive and must be administered intramuscularly. An orally active small molecule TSHR agonist would serve as an invaluable research tool for studying TSHR pharmacology and physiology, and would have multiple advantages in therapeutic settings. However, no selective small molecule agonist of the TSH receptor exists, and no small molecule screen for TSHR agonists has ever been reported. This cell based assay utilized a cyclic nucleotide gated ion channel (CNG) as a biosensor for cAMP induction by potential TSHR agonists. TSHR cell line HEK 293 cells stably expressing the TSHR as well as a modified CNG were purchased from BD biosciences. Stimulation of cAMP production causes the CNG to open and subsequent membrane depolarization to occur. A fluorescent membrane potential dye (BD biosciences) was utilized to detect cAMP stimulation in TSHR cells. The cells were maintained in DMEM medium (Invitrogen) containing 10 % FBS (Hyclone), 100 units/ml Penicillin, 100 ug/ml Streptomycin (Invitrogen), and 250 ug/ml Geneticin (Invitrogen) and 1 ug/ml Puromycin (Invitrogen) at 37C in 5% CO2. HEK 293 cells expressing CNG but without TSHR (parental cells) were used in concert to control for compounds signaling through endogenous receptors and targets of HEK 293 cells.
NCGC Assay Protocol Summary: High Throughput Screening. Freshly passaged cells (TSHR or parental) were dispensed into 1536-well assay plates at 4 ul/well in DMEM containing phenol red (Invitrogen), 10% FCS (Hyclone), and 100 units/ml Penicillin, 100 ug/ml Streptomycin (Invitrogen) and incubated at 37 C with 5% CO2 for 20 to 36 hrs before the robotic screening. The screen was initiated by addition of 4 ul/well membrane potential dye containing 100 uM RO 20-1724 (Sigma Aldrich), followed by 60 min incubation at room temperature to allow for dye equilibration across the cell membrane. 23 nl/well compound or control was then added to the assay plates, which were incubated for additional 30 min before reading a Envision fluorescence plate reader (Perkin Elmer) in bottom-read mode for fluorescence intensity (emission at 590 nm). Keywords: Thyroid-stimulating hormone TSH, TSHR, TSHR agonist, quantitative high throughput screening, qHTS, HTS, probe identification, CNG, cAMP, cyclic nucleotide gated ion channel PubChem
Potency means the concentration at half of the fitted maximal effect.

Compound | Potency
CCOC(=O)CSc1nnc(NC(=O)c2cccc(S(=O)(=O)N3CCCCC3)c2)s1 | inactive
CC1(C)c2ccccc2N2CCC(=O)NC21/C=C/c1ccco1 (stereo not given) | 6.31 µM (active)
COc1ccc(CNc2nc(SC)n[nH]2)cc1OC | inactive
COCCNC(=O)C(c1ccccc1)N(Cc1cccs1)C(=O)Cn1nnc2ccccc21 (stereo not given) | inactive
NC(=O)c1nsc(C(=O)N(CC(=O)NCc2ccc3c(c2)OCO3)C2CCCCC2)c1N | 1.26 µM (active)
CCc1ccc(-c2nc(CN3CCC(C(=O)N4CCN(c5ccccc5)CC4)CC3)c(C)o2)cc1 | inactive
Cc1cccc(NC(=O)CSc2nnc(-c3ccccc3)n2N)c1C | inactive
O=C1C=C(NCc2ccccc2)C2(CCCCC2)O1 | inactive
COc1ccc(S(=O)(=O)NCCC(=O)NCc2ccc(F)cc2)cc1 | inactive
Cc1cc(Cl)c(S(=O)(=O)Nc2ccc3c(c2)OCO3)cc1OCC(N)=O | inactive
O=S(=O)(c1ccccc1)N1CCN(C2CCN(Cc3ccccc3)CC2)CC1 | inactive
CN(Cc1ccco1)C(=O)Cn1c(=O)oc2cc(S(=O)(=O)NCc3ccccc3)ccc21 | 12.6 µM (active)
CCS(=O)(=O)N1CCN(C(C)CCc2ccccc2)CC1 (stereo not given) | inactive
c1ccc(-n2cnc3cc(NCc4ccncc4)ccc32)cc1 | inactive
Cc1nn(-c2ccccc2)c(N2CCCC2)c1/C=N/n1cnc2scc(-c3ccccc3)c2c1=O | 1.58 µM (active)
O=C1CC(c2ccco2)CC2=C1C(c1ccccc1)n1nc(C(F)(F)F)nc1N2 (stereo not given) | 1 µM (active)
CCOC(=O)C1C(=O)Nc2nc(C)nn2C1c1ccccc1 (stereo not given) | inactive
CCOc1ccc(N(C(C)C(=O)Nc2ccc(OC)cc2)S(C)(=O)=O)cc1 (stereo not given) | inactive
CN1C(=O)N(C)C2(c3ccccc3)Nn3c(s/c(=C/c4ccco4)c3=O)=NC12c1ccccc1 (stereo not given) | inactive
O=C1c2ccccc2C(=O)N1Cc1nc(-c2ccccc2)no1 | inactive

Compound | Potency
O=C(COC(=O)C1c2ccccc2Oc2ccccc21)Nc1ccc2c(c1)OCO2 | 12.6 µM (active)
CCCC(=O)C1=C(SCC)CC(C)(C)C(C(=O)OC)C1=O (stereo not given) | inactive
O=C(CN(Cc1ccc(F)cc1)S(=O)(=O)c1ccccc1)N1CCCCC1 | 10 µM (active)
CCc1ccccc1NC1=NCC(=O)N1Cc1ccc(OC)cc1 | 12.6 µM (active)
CCOC(=O)N1CCC(NC(=O)c2ccc(CNS(=O)(=O)c3ccc(F)cc3)cc2)CC1 | inactive
COc1ccc(-c2cc(C(F)(F)F)nc(SCCC(=O)N3CCOCC3)n2)cc1 | 15.8 µM (active)
Oc1ccccc1-c1cc(C(F)(F)C(F)F)nc(-c2ccccc2)n1 | 7.94 µM (active)
NC(=O)c1nsc(C(=O)N(CC(=O)NCc2ccc3c(c2)OCO3)C2CCCC2)c1N | 12.6 µM (active)
COC(=O)C1=C(C)OC(N)=C(C#N)C1c1c(C)nn(-c2ccccc2)c1Cl (stereo not given) | 7.94 µM (active)
O=c1c2ccccc2ncn1-c1ccc2c(c1)OCCO2 | inactive
CCOc1ccc(N(CC(=O)Nc2ccc(C)cc2)S(=O)(=O)c2c(C)noc2C)cc1 | inactive
Cc1ccc(-n2nc(-c3ccc(N)cc3)cc2N)cc1 | inactive
CCC(C)(C)n1nnnc1CN(Cc1ccco1)Cc1cc2cc3c(cc2[nH]c1=O)OCO3 | inactive
Cc1ccccc1-n1nc(C)c2cc(C(=O)N3CCN(S(=O)(=O)c4ccc(F)cc4)CC3)sc21 | inactive
Cc1ccccc1-c1nc(CN2CCC(C(=O)N3CCN(c4ccccn4)CC3)CC2)c(C)o1 | inactive
Cc1ccc2nc(SCC(=O)O)nc(C)c2c1 | inactive
O=C(COC(=O)C12CC3CC(CC(C3)C1)C2)NCc1ccco1 | 2 µM (active)
CCN(c1ccccc1)S(=O)(=O)c1ccc(Oc2ccc(-n3ccnc3)cc2)nc1 | inactive
Cc1cc(-n2c(C)cc(C(=O)CSc3nnnn3-c3ccc(Cl)cc3)c2C)no1 | 3.98 µM (active)
O=C1C2C3CCCC3=C3CCCC3C2C(=O)N1c1ccc(Cl)cc1 (stereo not given) | 1.58 µM (active)
